# Screening results: PubChem, several laboratories
# An excerpt weighted towards active compounds, which were near 1% of everything screened.
# H9c2 TAG inh: inhibitors of triacylglycerol accumulation; H9c2 cells, Nile Red lipid (TAG) fluorescence; cells loaded with 200 µM oleic acid; inhibition, % at 12.5 µM; 230,000 tested, 0.66% active; AID 651582;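 active = pattern-corrected inhibition of lipid staining of at least 50% with the nuclear-stain viability signal not falling by more than 50%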;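 note: 0% = DMSO wells and 100% = triacsin C control wells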
# HSV augment: HSV replication enhancement. HSV replication augmentation in cells, fold increase. maximum fold increase. 220,000 tested, 0.005% active; in the data active = maximum fold increase above about 1.5; inconclusive = no clear call, values can overlap the other calls; tested in PC3 cells
# NPR2 activator: GC-B (human) receptor activation. activation, % at 10 µM. HEK293-GC-B cells, CNP EC30, cGMP TR-FRET; 0% at EC30 CNP, 100% saturating CNP. 370,000 tested, 0.11% active. P20594;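 active = activation at 10 µM reaching about 35% in either raw or pattern-adjusted values, limit read from the data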
# GC-A act: GC-A (human) enzyme activation | P16066 | HEK293 GC-A cells, cGMP TR-FRET, EC30 ANP; 0% at EC30 ANP, 100% saturating ANP | activation, % at 10 µM | 370,000 tested, 0.14% active | AID 1671463; in the data active = activation above about 40%
# Efflux pump mplx: inhibitors of Candida antifungal efflux pumps expressed in yeast. inhibition, % at 10 µM. S. cerevisiae Candida pump triplex, Nile Red efflux. 330,000 tested, 0.44% active;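 active = plate passing quality check with inhibition over a set limit, or well fluorescence over plate mean plus 4 SD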;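 note: Nile Red retained in pooled yeast measured as flow cytometry median fluorescence; 0% = buffer negative control and 100% = Enniatin B positive control; higher means more Nile Red kept so more efflux inhibition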
# Bfl-1 A1 inh: inhibitors of the anti-apoptotic protein A1, read as caspase activation. MEF A1-2A-BIM cells, Caspase-Glo 3/7 luminescence, 3 h; percent of clofoctol response, vehicle zero. caspase activation, % (no concentration beside the values). 330,000 tested, 0.066% active. AID 2462;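 active = over half of replicate activation scores above 10%, or exactly half above 10 with the replicate mean above 10; inconclusive = replicate mean below 10 yet half the replicates above 10; inactive = over half of replicates below 10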
# Active calls of the source: *; i = inactive; ? = inconclusive; / = no result shown.
SMILES,H9c2 TAG inh,HSV augment,NPR2 activator,GC-A act,Efflux pump mplx,Bfl-1 A1 inh
CCOC(=O)[C@]12CCCCC/C=C\1N(Cc1ccc(OC)cc1)C(=O)[C@H]2CC(=O)NCCc1ccccc1OC,/,/,-4,-4,/,/
O=C(NC1CC[C@@]23CCCN2C(=O)CCC[C@H]3C1)c1ccccc1 (some centres undefined),/,/,-5,-1,/,/
CC(NC(=O)COC(=O)COc1ccc(C(=O)c2ccccc2)cc1)c1ccccc1 (centres undefined),-8,/,8,65*,0,-1
COc1cc(NC(=O)c2cccc(C)c2)ccc1NC(=O)c1cc2ccccc2o1,/,/,-2,-14,0,8.2*
O=C(Cc1ccccc1)Nc1nnc(-c2cccnc2)s1,/,/,-8,2,/,/
O=C(Nc1ccccc1[N+](=O)[O-])NC1CCCCN(Cc2cccc(Cl)c2)C1=O (centres undefined),/,/,-7,0,/,/
CCN1C(=O)c2cccc3c(NC(=O)c4ccc(S(=O)(=O)N(C)C)cc4)ccc1c23,18,i,42*,29,0,1
Cn1c(COc2ccccc2)nnc1SCC(=O)Nc1ccc(S(=O)(=O)Nc2nccs2)cc1,/,/,3,-1,/,/
C=CCN1C(=O)[C@@H](CC(=O)NCCC(C)C)[C@]2(C(=O)OC)CCCCC=C12,/,/,-4,2,/,/
O=c1c2c3c(sc2nc(NCCO)n1-c1ccccc1)CCCC3,/,/,0,-3,0,0
Cc1noc(C)c1C(C)C1=CCCCC1 (centres undefined),/,/,6,-1,/,/
CC1CC(C)CN(C(=O)c2ccc(-c3ccc([N+](=O)[O-])cc3)o2)C1 (centres undefined),4,/,-6,-3,0,10*
c1ccc(CCc2nn3c(Cn4nnc5ccccc54)nnc3s2)cc1,23,i,-2,2,0,1
CCCCCCCCCCCCCCCC[N+](C)(C)CCl,66*,/,9,-20,/,/
C[C@H](CO)N1C[C@H](C)[C@@H](CN(C)Cc2ccccc2)Oc2c(NC(=O)Cc3ccccc3)cccc2C1=O,30,/,-3,-1,0,0
CCOC(=O)Cn1ccc(NC(=O)c2ccc(F)cc2)n1,/,/,-10,50*,0,-7
COCCNc1nc2c(-c3cccc(C(F)(F)F)c3)nnn2c2ccccc12,/,/,42*,39,0,1
COC(=O)[C@]12C[C@H](CC(=O)NCCCN3CCCC3=O)C(=O)N(Cc3cccc4ccccc34)C1=C[C@H](C(C)C)O[C@@H]2C1CC1,/,/,0,-7,/,/
CCc1ccc(C=NN2CCN(Cc3ccc(C)cc3C)CC2)cc1,/,/,-2,3,/,/
O=[N+]([O-])c1ccc(N/N=C/c2c[nH]c3ccccc23)cc1,-37,i,-20,-13,0,0
CCOc1cccc(C(=O)Nc2cccc(-c3nnc(-c4ccc(C)cc4)o3)c2)c1,/,i,-3,-11,0,20*
COc1cc(-c2nc(-c3ccc(NC(=O)c4ccc(Br)o4)cc3)no2)cc(OC)c1OC,51*,i,6,-1,0,-1
Cn1ncc2c(O/N=C(\N)c3ccc(C(F)(F)F)cc3)ncnc21,86*,i,0,-2,0,1
Cc1ccc(C)c(NC(=S)NC(NC(=O)Cc2cccc3ccccc23)C(Cl)(Cl)Cl)c1 (centres undefined),/,i,2,0,0,12*
O=S(=O)(c1cccc2cccnc12)N1CCC(c2cn3ccccc3n2)CC1,/,/,4,0,/,/
SMILES,H9c2 TAG inh,HSV augment,NPR2 activator,GC-A act,Efflux pump mplx,Bfl-1 A1 inh
O=C(Nc1nc2c(Cl)c(Cl)ccc2s1)C1CC1,10,/,-4,57*,0,-1
O=C(CN1CCC(n2nnc3cc(F)ccc32)CC1)NC1CC1,8,i,-3,-5,0,0
O=C(O)c1ccc(C2NCC(c3ccccc3Cl)c3c2[nH]c2ccccc32)cc1 (centres undefined),5,i,0,54*,0,2
CC1=NN(c2ccccc2)C(=O)/C1=C/C=C/c1ccc(N(C)C)cc1,66*,i,-18,-24,/,/
CCC(=O)N(c1ccccc1)C1CCN(C(=O)C(Cc2ccccc2)NC(C)=O)CC1 (centres undefined),/,/,3,-1,/,/
CCNc1nc(NC(C)(C)C)nc(N(C#N)CC)n1,/,i,48*,44*,0,0
O=S(=O)(Cc1ccccc1)N1CCc2ccccc21,/,i,/,/,2.7*,0
N#Cc1ccc(C23CC4(C2)[C@H](CN(P(=O)(c2ccccc2)c2ccccc2)[C@@H]4c2ccccc2)C3c2ccc(Cl)nc2)cc1 (some centres undefined),51*,i,/,/,0,0
CC(Nc1nc(-c2ccccc2O)nc2ccccc12)c1ccccc1 (centres undefined),5,i,-4,3,0,1
Cc1ccc(C(=O)N2CCC(Oc3cccnc3)CC2)c(C)c1,/,/,6,3,/,/
Cc1ccnc(SC2CC(=O)N(c3ccc(Cl)cc3)C2=O)n1 (centres undefined),-6,/,4,0,0,0
COC(=O)[C@H](C(C)C)N1CCc2nnn(Cc3ccccc3)c2-c2cc(F)ccc2S1(=O)=O,/,/,1,-1,/,/
N#Cc1ccc(Cn2ccc3ccc(-c4ccc5ccn(C(=O)C6CC6)c5c4)cc32)cc1,/,/,5,2,/,/
COc1cc2c(cc1OC)CN(C(=S)Nc1ccccc1)CC2,/,i,2,2,0,0
Cc1ccc(Cn2c(=O)c3ccccc3n3nc(C)cc23)cc1,-71,i,36*,25,0,0
CCN(CC)CCn1c2c(c(SCC(=O)Nc3ccc(C)c(F)c3)nc1=O)CCC2,12,/,-8,-1,0,0
CCN1C(=O)/C(=C/c2ccc(C)s2)NC1=S,-20,i,38*,35,0,0
CCOc1ccc(C(=O)NCC(C)CN(C)C)cc1OCC (centres undefined),-13,i,-2,1,0,0
O=C1c2ccc3c4c(ccc(c24)C(=O)N1CCCCO)C(=O)N(CCCCO)C3=O,73*,i,-5,18,/,/
CC(C)(C)c1ccc(CN2N=Nc3ccccc3S2(=O)=O)cc1,51*,i,-2,-26,0,0
Cc1ccc2nc(N(CCCN(C)C)C(=O)c3cc(-c4cccs4)nc4ccccc34)sc2c1,54*,/,2,-6,0,-1
